Source: PubChem BioAssay (National Center for Advancing Translational Sciences (NCATS))
Sampled rows, rich in hits. Any-hit rate of the full collection: about 1.8%.
VDR inhibitor – blocks the human vitamin D receptor; P11473; VDR-SRC2-3 peptide fluorescence polarization, 2 h; Potency, µM, for inactives: max response, negative = inhibition, actives largely listed as inhibitors; 400,000 tested, 0.93% active
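Signal is fluorescence polarization, reporting how far test compounds block the interaction of VDR with the SRC2-3 coregulator peptide after a 2 h room-temperature incubation.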
TrxR1 inh – inhibitors of rat thioredoxin reductase 1. O89049. recombinant rTrxR1, NADPH fluorescence consumption, selenite substrate. Potency, µM (series often up to 114 µM), inactives show top-dose activity change, negative = inhibition, most hits filed as inhibitors. 390,000 tested, 1% active; note: nearly all actives have a fitted effect of over 65% in size
Target sequence (O89049 whole entry, looked up): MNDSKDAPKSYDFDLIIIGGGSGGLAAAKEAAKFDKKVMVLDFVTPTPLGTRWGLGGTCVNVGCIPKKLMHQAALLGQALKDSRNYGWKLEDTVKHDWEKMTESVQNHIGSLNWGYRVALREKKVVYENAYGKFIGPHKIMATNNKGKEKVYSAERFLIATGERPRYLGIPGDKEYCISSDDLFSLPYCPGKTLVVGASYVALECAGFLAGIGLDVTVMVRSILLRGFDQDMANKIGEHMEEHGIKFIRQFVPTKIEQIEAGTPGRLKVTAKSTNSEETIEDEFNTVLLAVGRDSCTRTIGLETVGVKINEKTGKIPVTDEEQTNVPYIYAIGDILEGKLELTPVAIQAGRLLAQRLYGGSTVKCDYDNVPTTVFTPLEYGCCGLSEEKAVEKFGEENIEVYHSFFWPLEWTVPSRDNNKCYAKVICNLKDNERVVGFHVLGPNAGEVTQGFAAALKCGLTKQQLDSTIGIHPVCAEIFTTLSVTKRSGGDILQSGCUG
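Rat TrxR1 (90 nM in the dispensed reagent) was pre-reduced with 400 uM NADPH for 5 min at room temperature, then incubated with compound for 15 min. After 400 uM selenite was added, NADPH fluorescence (Ex 340/Em 450 nm) was followed for 8 min.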
TrxR1 substrate – is turned over as a substrate by rat TrxR1; Potency, µM (highest dose often 114 µM), inactives show top-dose activity change, negative = substrate turnover; O89049; 390,000 tested, 0.01% active; purified TrxR1 substrate turnover, NADPH consumption readout; note: nearly all actives have a fitted effect of over 50% in size
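Rat TrxR1, dispensed at 90 nM, was prereduced with 400 uM NADPH (final) for 5 min at ~22 deg C, then incubated with compound 15 min before 400 uM selenite. A first-read NADPH fluorescence drop versus no-compound background flagged substrates.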
KAT2A inh – blocks human GCN5L2 histone acetyltransferase. GCN5L2 HAT assay, ThioGlo1 CoA-SH fluorescence. 390,000 tested, 0.21% active. AID 504327. Potency, µM (doses to about 58.9 µM), for inactives: at the highest dose activity change, negative = inhibition, usual class: inhibitors
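Free CoA generated was detected with ThioGlo1 (50uM) fluorescence at Ex340nm/Em540nm, read immediately and after 20 min at room temperature. Enzyme, 20 nM in HEPES pH 7.5 buffer, saw compounds 15 min before adding 75uM H3(1-25) peptide and 70uM acetyl-CoA.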
* hit, by the source's call; ? = inconclusive; · = no result shown; ! = not confirmed by another sample; [ ] = another dose, or the depositor's remark. Calls come from the whole dose curve; as a rule, active = well fitted curve in the direction sought with a large enough effect; inconclusive = small, poorly fitted or top-dose-only effect, or another doubt; inactive = no such curve, though single readings can be large; an effect the other way counts as inactive or inconclusive. % is set by controls: 0 for no effect and ±100 for the full control effect; potency is the fitted concentration of half-maximal effect.

SMILES	VDR inhibitor	TrxR1 inh	TrxR1 substrate	KAT2A inh
CC(=O)Nc1ccc(SCC(c2ccccc2)N2CCN(CC(C)C)CCC2=O)cc1 (configuration not stated)	?	8%	2%	·
Cc1cccc(N2CCN(C(=O)Cc3cn(C)c4ccccc34)CC2)c1C	20µM*	-11%	-4%	-3%
Cc1ccc(N(CN2C(=O)C3CC=CCC3C2=O)C(=O)c2ccco2)cc1Cl (configuration not stated)	-21%	14µM*	6%	-4%
CC(=O)Nc1sc(N/N=C\c2cccc(Cl)c2)nc1-c1cccs1	7.1µM*	25%[57.1 µM]	20%[57.1 µM]	-4%
COc1ccccc1C(=O)NNC1=C(C(=O)C(F)(F)F)CCC1	7%	45µM*	4%	-6%
Cc1noc(C)c1-c1nccc(Nc2ccc(F)cc2)n1	3%	·	·	-10%
OCCN1CCN(CCC=C2c3ccccc3Sc3ccc(Cl)cc32)CC1	-3%	·	·	?
Cc1ccc2nc(-c3ccccc3F)c(Nc3ccc(Cl)cc3)n2c1	-3%	15%	94%	-15%
Cc1cccc(C)c1NC(=O)CNC(=O)c1ccc(S(=O)(=O)NCc2ccco2)cc1	-15%	28µM*	3%	3%
Fc1ccc(Nc2ccnc(-c3ccoc3)n2)cc1	25µM*	·	·	-9%
O=C(CCS(=O)(=O)c1ccccc1)N1CCCc2ccccc21	-21%	71µM*	0%	-1%
O=C1c2ccccc2C(=O)C12OC2c1cccc2ccccc12 (configuration not stated)	13µM*	-19%[57.1 µM]	-4%[57.1 µM]	-8%
N#CC1=C(N)NC(=S)C(C(N)=O)C1c1ccc([N+](=O)[O-])cc1 (configuration not stated)	79µM*	-11%[57.1 µM]	2%[57.1 µM]	-9%
Cc1nc(SCC(=O)NCc2ccco2)c2c3c(sc2n1)CCCC3	11%	?	-6%	-7%
O=C(/C=C/c1ccc(Br)o1)NC(c1ccccc1)c1ccccc1	?	20µM*	16%	3%
CCOC(=O)c1sc2nc(C3CC3)cc(-c3ccc(F)cc3)c2c1N	9%	33%	41%	-17%
CCOC(=O)N(CC)OC(=O)Nc1ccc(Cl)cc1	-24%	?	-6%	-8%
O=C1Nc2ccccc2C1=Nc1ccc(Cl)cc1	?	13%	-3%	-12%
N#CC(C#N)=C1C=CC=CN1/C(=C\c1ccco1)C(=O)c1ccc(Cl)cc1	8.9µM*	0.5µM*	-10%	39%
CN(C)C(=S)Nn1c(-c2ccccc2)nc2ccccc2c1=O	-2%	-3%	-6%	-2%
O=c1c(C(c2ccc(Cl)cc2)c2c(O)nc3n(c2=O)CCS3)c(O)nc2n1CCS2	?	10µM*	4%	-16%
COc1ccc(N2C(=O)CC(Sc3nnc(-c4ccccc4)o3)C2=O)cc1 (configuration not stated)	-5%	40µM*	2%	1%
O=C(NNc1ccc([N+](=O)[O-])cc1)c1ccccc1Cl	3%	-1%	-11%	-19%
CCOc1ccc(-c2cc(OC(=O)c3ccc(OC)cc3)c3c(C)oc(C)c3c(=O)c2)cc1	?	-23%	-1%	4%
N=C1CCC(=N)c2c1c(O)c1ccccc1c2O	?	?	2%	?
SMILES	VDR inhibitor	TrxR1 inh	TrxR1 substrate	KAT2A inh
Cc1cc(=S)cc(C)n1CCCO	-9%	13µM*	-12%	-2%
COc1ccc(NC(=O)CSc2ccc(-c3ccco3)nn2)cc1OC	-11%	35µM*	-2%	-32%
COc1ccc(N(CN2C(=O)C3CCCCC3C2=O)C(=O)c2ccco2)cc1 (configuration not stated)	-18%	-13%[57.1 µM]	2%[57.1 µM]	-13%
CC(=O)Nc1cccc(NC(=O)CSc2nccn2C2CCCC2)c1	14%	13%[57.1 µM]	4%[57.1 µM]	3%
COC(=O)N1C(=O)[C@@](c2ccccc2)(C2CCCC2)N1C(=O)OC	-25%	8.9µM*	-6%	1%
O=C(CCC(=O)c1ccc(Oc2ccccc2)cc1)Nc1cccc(Cl)c1Cl	7%	24%	3%	3%
CC(C)(C)c1ccc(CN2N=Nc3ccccc3S2(=O)=O)cc1	50µM*	?	3%	?
COc1ccc(C(=O)N(Cc2ccc(N(C)C)cc2)Cc2ccco2)cc1Cl	5%	10%	-5%	-10%
Cc1ccc2c(c1)C(=O)C(=O)N2Cc1ccc(Cl)cc1	25µM*	10%[57.1 µM]	3%[57.1 µM]	-3%
CCOc1cccc(CNc2ccc(O)cc2)c1OCc1ccccc1Cl	40µM*!	?	-1%	-8%
CCN(CCCNC(=O)c1cc(Nc2ccc(OC)cc2OC)nc2ccccc12)c1cccc(C)c1	-13%	5%	-11%	-18%
COc1ccc(N2C(=O)C3C4C=CC(c5ccccc5)(C3C2=O)C2C(=O)N(c3ccc(OC)cc3)C(=O)C42)cc1 (configuration not stated)	-6%	14%[57.1 µM]	3%	-3%
CCOC(=O)[C@@H](C)N(C(=O)OC(C)(C)C)S(=O)(=O)N(Cc1ccccc1)[C@@H](C(=O)OC)C(C)C	·	14%	-4%	·
CC(NC(=O)C1CCN(C(=O)N2CCOc3ccc(Cl)cc32)CC1)c1ccccc1 (configuration not stated)	6%	12%	4%	-14%
COC1=C(OC)C(=O)C(CCCCCCCCCCO)=C(C)C1=O	45µM*	·	·	-11%
Fc1ccc(C2=NC(c3cccc(C(F)(F)F)c3)=Nc3ccccc3N2)cc1	10%	24%	-2%	0%
CC(C)(C)c1cc(/C=C(\C#N)C(N)=S)cc(C(C)(C)C)c1O	35µM*	?	?	-11%
CC1CCN(C(=O)COC(=O)/C=C/c2ccc([N+](=O)[O-])cc2)CC1	-8%	1%	1%	3%
C[N+](C)(C)CCCCCC(=O)/C=N/O	15%	17%	2%	-10%
CN1CCN(c2ncc3c(n2)CCN(Cc2ccc(Br)s2)C3)CC1	2%	9%[57.1 µM]	5%[57.1 µM]	9%
CN(C)c1ccc(-c2cncnc2Nc2ccc(F)cc2)cc1	45µM*	·	·	?
CC(C)(C)c1ccc(S(=O)(=O)c2cnc(SCC(=O)Nc3ccc(F)c(Cl)c3)[nH]c2=O)cc1	?	6%	7%[0.457 µM]	28µM*
S=C(NCCCc1cnc[nH]1)NCCCN(CCc1ccc(Cl)cc1)c1ccc(Br)cn1	-8%	30%	1%	·
C=C(c1nc2ccccc2s1)C1Cc2cccc3c2N(CCC3)C1 (configuration not stated)	·	27%	-8%	·
O=c1nc(/C=C/c2ccccc2C(F)(F)F)cc(C(F)(F)F)[nH]1	32µM*	6%	-1%	-7%
SMILES	VDR inhibitor	TrxR1 inh	TrxR1 substrate	KAT2A inh
CCCOc1ccc(C(=O)CCN2CCN(C(=O)OCC)CC2)cc1	45µM*	8.9µM*	4%[57.1 µM]	-7%
CN(C)c1nc(C=C(C#N)C#N)c(Cl)n1-c1ccc(F)cc1	25µM*	4.5µM*	-9%	-7%
O=C(CCSCc1cccc(Cl)c1)NCc1ccc(F)cc1Cl	-5%	14%[57.1 µM]	3%[57.1 µM]	2%
COc1ccc(CNC(=O)c2nc(S(=O)(=O)Cc3ccccc3)ncc2Cl)cc1	?	3.2µM*!	-4%	0%
O=c1[nH]c(=O)n([C@H]2C[C@@H](O)[C@@H](CO)O2)cc1F	·	27%	4%	·
CCOC(=O)c1cc(CC)sc1NC(=O)CN1CCN(C(=O)c2ccco2)CC1	-7%	35µM*	-6%	-17%
C=CCN1C=C2C(=O)C(C)(OC(=O)c3ccc(OC)cc3)C(=O)C(c3ccco3)=C2C=C1CCCC (configuration not stated)	-24%	7.1µM*	12%[57.1 µM]	-7%
S=C(Nc1cc(Cl)ccc1Cl)Nn1cnnc1	79µM*	-5%[57.1 µM]	-6%[57.1 µM]	-4%
C[N+]1(CC(=O)c2ccc(Cl)c(Cl)c2)CCOCC1	·	19%	3%	·
